Structures are written as SMILES. Where “and” joins values, the source holds several entries; their conditions need not be identical. Equal entries are not always repeated. Calls of active or inactive are those of the source.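 Rule for the calls, unless noted: active = thallium flux through the channel raised or lowered by more than 3 SD from vehicle-only wells, actives on both sides; inactive = the rest.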 Numbered stars: 1 amine (or outer) side, 2 acyl side, 3 side chain; on linkers, the order of the positions; unused ones are H or OH. Bridge positions count the residues as written; N and C are the ends. Square brackets hold non-standard residues; d marks the D form. Peptide text beside a SMILES is read from it. I, II: the chains in the order shown. Actinocin(9to1) = Cc1c2oc3c(C)ccc(C(=O)[*:1])c3nc-2c(C(=O)[*:2])c(N)c1=O; NMeV = CN[CH](C(=O)O)C(C)C; Sar = CNCC(=O)O

Assay [1] is described as follows: liver-stage malaria parasite growth inhibition, primary screen, cell-based, HepG2, luciferase luminescence, HepG2 viability (AID 624349; in the data active = parasite load remaining mostly below about 12%, no sharp cut-off; inactive = mostly above about 10%;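 note: 100% = mean of DMSO negative control wells on the same plate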). The note with it: P. berghei liver stage in HepG2, luciferase luminescence, concentration not given here; parasite load remaining: stronger effect = lower value; viability: measured here: HepG2 viability without parasites.
The nature of assay [2]: Cy5 fluorescence interference with SSB-bound oligo, artefact control for HCV NS3 helicase inhibitor project, biochemical, NIH Clinical Collection, E. coli SSB (AID 743268; call rule not given here).
Assay [3] relates to Hepatitis C virus NS3 helicase. The assay is described as follows: HCV NS3 helicase inhibitors, primary screen, biochemical, fluorescence polarization, NIH Clinical Collection (AID 743270; call rule not given here). To be noted: NS3 helicase binding to Cy5-dT15 DNA, stronger effect = higher value, concentration not given here. (In general: Polarisation of emitted light reports the rotation of a fluorescent probe.)

Assay [4] has as its target Single-stranded DNA-binding protein (Escherichia coli (strain K12)) (UniProt P0AGE0). The assay is described as follows: E. coli SSB displacement from DNA, counter-screen for HCV NS3 helicase inhibitor project, biochemical, fluorescence polarization, NIH Clinical Collection (AID 743271; in the data active = inhibition above about 28%). To be noted: stronger effect = higher value, concentration not given here.
Assay [5] can be described thus: fluorescence interference in NS3h assay format, artefact control for HCV NS3 helicase inhibitor project, biochemical, NIH Clinical Collection (AID 743272; call rule not given here;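 note: HCV NS3 helicase with a Cy5 labelled single stranded DNA probe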). To be noted: fluorescence interference counterscreen, stronger effect = lower value.
The subject of assay [6] is Neuropilin-2 / VEGF-C interaction (human). As to the kind of experiment: inhibitors of NRP2–VEGF-C binding, biochemical, microplate binding format, z-score (AID 743281; call rule not given here). The note with it: microplate NRP2/VEGF-C binding assay; stronger effect = lower value.
The nature of assay [7]: modulation of C. elegans fzo-1 (AID 1259413; call rule not given here;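 note: fzo-1 mutant C. elegans worms in liquid wells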). The note with it: C. elegans fzo-1 modulator screen, mean read-out; stronger effect = higher value.
A further assay has as its system F380Y. The assay is described as follows: modulators of BK channel variants, profiling panel, selectivity assay, cell-based, U2OS BacMam, thallium flux, beta subunits (AID 1259406).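 Note: initial slope of Thallos dye fluorescence rise after thallium is added; log ratio against the mean of 0.3% DMSO vehicle wells on the same plate.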 The note with it: at 30 µM.
Another assay relates to F380Y/beta1. The description is as above. The note with it: at 30 µM.
In another assay the test system is F380Y/beta2Delta. Described as above. To be noted: at 30 µM.
For the next assay, the system named is F380Y/beta4. Described as above. To be noted: at 30 µM.
Assay [8] addresses Calcium-activated potassium channel subunit alpha-1 (Homo sapiens) + Leucine-rich repeat-containing protein 26 (Homo sapiens) (UniProt Q12791+Q2I0M4). Described as above. The note with it: F380Y/Slo1WT/gamma1, at 30 µM.
The next assay concerns R275C. The assay is described as above. To be noted: at 30 µM.
Another assay concerns R275C/beta1. The assay is described as above. To be noted: at 30 µM.
The subject of a further assay is R275C/beta2Delta. The assay is described as above. To be noted: at 30 µM.
A further assay relates to R275C/beta4. Described as above. To be noted: at 30 µM.
A further assay deals with R275C/Slo1WT/beta2. The assay is described as above. To be noted: at 30 µM.
The nature of assay [9]: sensitizers of A549 cells to miR-34 induction, primary screen, imaging, A549 dox-inducible miR-34, nuclei and caspase counts (AID 1347080;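 active = compounds whose cell count with miR-34 switched on is under 0.7 times the count with it off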). To be noted: A549 miR-34 inducible, Hoechst nuclei count, 48 h.
Assay [10] is described as follows: viability rescue of complex I mutant cybrids, primary screen, cell-based, galactose medium, ATP luminescence (AID 1645843;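 active = z-score of at least 1.8 in each of two replicates, scored against plate mean and spread of sample wells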;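 note: positive z means more ATP and so rescue of galactose-driven cybrid death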). To be noted: complex I mutant cybrid cells, 72 h, stronger effect = higher value.
Assay [11] is described as follows: differential killing of epithelial or mesenchymal cells, primary screen, imaging, PC-3E GFP, TEM4-18 mCherry, co-culture (AID 1345086;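 active = compounds killing one labelled cell type while sparing the other, by normalised counts and ratio limits, not self-fluorescent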;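 note: cells exposed to compound for 72 h before imaging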;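 for red/green cell ratio (normalised): normalised mesenchymal count divided by normalised epithelial count so high means epithelial killing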). The note with it: imaging cell counts, at 1 µM.
The mark [12] stands for this setting: stronger effect = lower value, cell number ratio, induced over uninduced.
Setting [13] is: measured here: relative caspase fold change +Dox/-Dox.
Where [14] appears, read: measured here: total cells with miR-34 induction, stronger effect = lower value.
Setting [15] is: measured here: total cells without miR-34 induction.

Calcium-activated potassium channel subunit alpha-1 (Homo sapiens) + Leucine-rich repeat-containing protein 26 (Homo sapiens), sequence (Q2I0M4 whole entry, looked up, one chain of several): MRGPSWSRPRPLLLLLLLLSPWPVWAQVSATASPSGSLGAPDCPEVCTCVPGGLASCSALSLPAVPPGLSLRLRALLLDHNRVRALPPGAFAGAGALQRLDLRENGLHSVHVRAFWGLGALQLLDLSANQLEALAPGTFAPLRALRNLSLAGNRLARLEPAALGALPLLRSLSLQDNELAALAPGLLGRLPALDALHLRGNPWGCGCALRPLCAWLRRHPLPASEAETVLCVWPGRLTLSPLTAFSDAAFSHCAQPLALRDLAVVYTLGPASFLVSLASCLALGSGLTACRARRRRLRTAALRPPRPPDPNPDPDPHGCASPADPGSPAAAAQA

As to `O=C(OC1C[C@@H]2CC3C[C@H](C1)N2CC3=O)c1c[nH]c2ccccc12` (stereo partly drawn), the parasite load remaining in [1] is 52.7% (inactive). In addition, the viability in [1] was determined as 72.3%. Besides, the fluorescence ratio in [2] is 1.02 (inactive); in assay [5] it was 1 (inactive). Further, the inhibition in assay [3] is -2.84% (inactive); in [4] it was -2.76% (inactive). The z-score in assay [6] was -0.0143 (inactive). Moreover, the mean signal in [7] was 222 (inactive). For the same molecule, the log fold change Tl+ flux was 0.0495 (inactive) with F380Y; 0.0612 (inactive) in the assay with F380Y/beta1; 0.0379 (inactive) with F380Y/beta2Delta; 0.00589 (inactive) in the assay with F380Y/beta4; -0.004 (inactive) in assay [8]; -0.0531 (inactive) in the assay on R275C. The log fold change Tl+ flux with R275C/beta1 was 0.0632 (inactive); in the assay on R275C/beta2Delta it was 0.00308 (inactive); with R275C/beta4, 0.022 (inactive); with R275C/Slo1WT/beta2, 0.011 (inactive).
Regarding `Nc1ccc2cn[nH]c2c1`, in assay [1], the parasite load remaining is 61.3% (inactive). Further, the viability in [1] worked out at 64.9%. Besides, the fluorescence ratio is 0.99 (inactive) in assay [2] and 0.98 (inactive) in assay [5]. Further, the figures for the inhibition in assay [3] and in [4] were -1.09% (inactive) and -0.39% (inactive), respectively. The results for the z-score in assay [6] and in assay [10] were -0.807 (inactive) and 0.52 (inactive), respectively. Moreover, in assay [7], the mean signal was 290 (inactive). The figures for the fold change in [9] (setting [12]) and in [9] (setting [13]) were 0.924 (inactive) and 1.71, respectively. Further, the cell count in assay [9] (setting [14]) turned out to be 8130; in assay [9] (setting [15]), 8800. The log fold change Tl+ flux was -0.0182 (inactive) in the assay on F380Y; -0.022 (inactive) in the assay with F380Y/beta1; 0.0231 (inactive) with F380Y/beta2Delta; -0.00919 (inactive) with F380Y/beta4; 0.0509 (inactive) in [8]; -0.0141 (inactive) with R275C. The log fold change Tl+ flux in the assay on R275C/beta1 is -0.000281 (inactive); in the assay on R275C/beta2Delta it was 0.0572 (inactive); in the assay with R275C/beta4 it was -0.0327 (inactive); in the assay on R275C/Slo1WT/beta2, 0.0188 (inactive).
Consider `CN1C2CCC1CC(OC(c1ccccc1)c1ccccc1)C2` (stereo not drawn), for which the parasite load remaining in [1] is 25.8% (inactive) and 92.2% (inactive) and 42.8% (inactive). Further, the viability in assay [1] was 81.7% and 71.5% and 99.9%. Also, the fluorescence ratio was 1.04 (inactive) in assay [2] and 1.01 (inactive) in [5]. Moreover, the values for the inhibition in assay [3] and in assay [4] were -5.91% (inactive) and -4.29% (inactive), respectively. In addition, the mean signal in assay [7] was 197 (inactive). Moreover, the z-score in [10] was -0.84 (inactive) and -0.76 (inactive). Moreover, the log fold change Tl+ flux is 0.117 (active) in the assay with F380Y; 0.0778 (inactive) in the assay on F380Y/beta1; 0.124 (active) in the assay on F380Y/beta2Delta; 0.212 (active) in the assay on F380Y/beta4; 0.00637 (inactive) in [8]; -0.0804 (inactive) in the assay on R275C. For the same molecule, the log fold change Tl+ flux with R275C/beta1 is 0.237 (active); with R275C/beta2Delta, 0.0793 (inactive); with R275C/beta4, 0.252 (active); in the assay with R275C/Slo1WT/beta2, 0.0196 (inactive).
Consider `Cc1c2oc3c(C)ccc(C(=O)NC4C(=O)NC(C(C)C)C(=O)N5CCCC5C(=O)N(C)CC(=O)N(C)C(C(C)C)C(=O)OC4C)c3nc-2c(C(=O)NC2C(=O)NC(C(C)C)C(=O)N3CCCC3C(=O)N(C)CC(=O)N(C)C(C(C)C)C(=O)OC2C)c(N)c1=O` (stereo not drawn) (I: TVP[Sar][NMeV] / II: TVP[Sar][NMeV]; ester I:1-I:C, II:1-II:C; linker I:N-II:N via Actinocin(9to1); configuration not given here), for which the fold change in [9] (setting [12]) is 1.02 (inactive); in [9] (setting [13]) it was 1.2. Moreover, the cell count turned out to be 2640 in [9] (setting [14]) and 2570 in [9] (setting [15]). Moreover, the z-score in assay [10] was -1.86 (inactive). For the same molecule, the log fold change Tl+ flux in the assay with F380Y is -0.0282 (inactive); with F380Y/beta1, 0.0244 (inactive); in the assay on F380Y/beta2Delta, -0.0313 (inactive); with F380Y/beta4, -0.0252 (inactive); in [8], -0.013 (inactive); in the assay with R275C, -0.0516 (inactive). The log fold change Tl+ flux in the assay with R275C/beta1 was 0.0499 (inactive); in the assay with R275C/beta2Delta it was -0.00324 (inactive); with R275C/beta4, 0.0337 (inactive); in the assay with R275C/Slo1WT/beta2 it was 0.0757 (inactive).
Regarding `Nc1ncnc2c1ncn2[C@@H]1O[C@H](CO)C[C@@H]1O`, the parasite load remaining in assay [1] was 137% (inactive). The viability in assay [1] was determined as 93.2%. Moreover, the results for the fluorescence ratio in assay [2] and in assay [5] were 0.96 (inactive) and 0.87 (inactive), respectively. Moreover, the inhibition in assay [3] is -2.77% (inactive); in [4], 2.21% (inactive). Besides, the z-score in [6] was -0.398 (inactive). Moreover, in [7], the mean signal is 230 (inactive). In addition, the log fold change Tl+ flux with F380Y is 0.0402 (inactive); with F380Y/beta1 it was 0.0107 (inactive); with F380Y/beta2Delta it was -0.0103 (inactive); in the assay with F380Y/beta4 it was 0.0334 (inactive); in assay [8], 0.00963 (inactive); in the assay on R275C it was -0.0453 (inactive). The log fold change Tl+ flux in the assay on R275C/beta1 is -0.0213 (inactive); in the assay on R275C/beta2Delta, 0.0189 (inactive); in the assay with R275C/beta4, -0.00206 (inactive); with R275C/Slo1WT/beta2 it was 0.0268 (inactive).
On to `C[n+]1ccccc1C=NO`, for which the parasite load remaining in assay [1] is 51.7% (inactive). The viability in assay [1] came to 127%. In assay [11] (actives lie on both sides, counts scaled to control wells, 1 = unselective), the red/green cell ratio (normalised) is 1.01 (inactive). The normalised cell number worked out at 1 in [11] (measured here: epithelial PC-3E GFP cell survival) and 1.02 in assay [11] (measured here: mesenchymal TEM4-18 mCherry cell survival). The results for the fold change in assay [9] (setting [12]) and in assay [9] (setting [13]) were 0.861 (inactive) and 4.73, respectively. The cell count in [9] (setting [14]) is 11500; in assay [9] (setting [15]), 13300. Further, the log fold change Tl+ flux was -0.0173 (inactive) in the assay with F380Y; 0.0118 (inactive) in the assay with F380Y/beta1; -0.00109 (inactive) with F380Y/beta2Delta; -0.0377 (inactive) with F380Y/beta4; -0.000474 (inactive) in assay [8]; -0.00984 (inactive) in the assay on R275C. The log fold change Tl+ flux was 0.0135 (inactive) in the assay on R275C/beta1, 0.00623 (inactive) in the assay on R275C/beta2Delta, -0.0487 (inactive) in the assay on R275C/beta4 and -0.0159 (inactive) in the assay on R275C/Slo1WT/beta2.
In the case of `CC(C(O)c1ccc(O)cc1)N1CCC(Cc2ccccc2)CC1` (stereo not drawn), the fluorescence ratio is 1.03 (inactive) in assay [2] and 0.98 (inactive) in assay [5]. In addition, the inhibition in assay [3] is -6.73% (inactive); in assay [4] it was -4.72% (inactive). In addition, the z-score in assay [6] is -0.156 (inactive); in assay [10], -1.16 (inactive) and -1.04 (inactive) and -0.25 (inactive). For the same molecule, the mean signal in assay [7] was 233 (inactive). Besides, the log fold change Tl+ flux in the assay on F380Y was 0.0449 (inactive); in the assay with F380Y/beta1 it was -0.0111 (inactive); in the assay with F380Y/beta2Delta it was 0.00326 (inactive); in the assay on F380Y/beta4 it was 0.0228 (inactive); in assay [8], -0.0962 (active); in the assay on R275C it was -0.193 (active). Besides, the log fold change Tl+ flux is -0.0365 (inactive) in the assay on R275C/beta1, -0.218 (active) with R275C/beta2Delta, -0.0303 (inactive) in the assay on R275C/beta4 and 0.00646 (inactive) with R275C/Slo1WT/beta2.

By viability is commonly meant a read-out of living cells in per cent, often relative to untreated cells. A word on the inhibition: it is the drop in the measured response relative to a control, in per cent.
